46 compounds from PubChem BioAssay AID2685 (National Center for Advancing Translational Sciences (NCATS), 2010) can be followed below.

The campaign covered roughly 320,000 compounds. About 2,100 (0.66%) were called active. Inconclusive results (about 53%) are left out. The sample holds actives, similar compounds and a random draw of the others, so the mix is not that of the screen. Calls follow the shape of the dose curve; as a rule, active = well fitted inhibition curve with a large enough effect in the signal ratio, with a control signal flat (not every such curve was filed as active); inconclusive = small, poorly fitted or top-dose-only effect, or effect the other way, or a change in a side signal; inactive = flat fitted curve, though single readings scatter; the % refers to the signal ratio.
Potency is read from the fitted curve at half-maximal effect.

The experiment can be described thus: qHTS Assay for Lipid Storage Modulators in Drosophila S3 Cells.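 As to cell number change: cells counted by Cell Tracker Red CMTPX staining in the red channel.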 As to lipid storage change, negative = inhibition: % is scaled to controls: 0 for no effect and ±100 for the full control effect. The note with it: BODIPY lipid droplet fluorescence, 18-24 h, cells fed with added oleic acid; cell number change: measured here: cell count max response; series mostly up to 46.1 µM. The procedure, abridged:
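Drosophila S3 cells got compounds at several concentrations plus oleic acid (400 uM solution). Laser-scanning cytometry with 488 nm excitation read lipid droplets at 500-530 nm and cells at 575-640 nm. Percent activity was relative to 20 uM Triacsin C.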
Take `CC(C)[C@H](NC(=O)NC1CCN(Cc2ccccc2)CC1)C(=O)O`: the Potency result is “inactive” and the cell number change amounted to 11.2%.

`CC(C)NC(=O)CCCOc1ccc(Cl)cc1Cl`: the Potency result is “inactive” and the cell number change is 5.02%.

Consider `O=C1C(Cc2ccc(O)cc2)NC(=S)N1C1CCCCC1` (stereo not drawn), for which the Potency entry is “inactive” and the cell number change came out at 9.32%.

Regarding `Cc1onc(-c2ccccc2)c1C(=O)Nc1ccncc1`, the Potency entry is “inactive” and the cell number change is 12.5%.

As for `O=C(O)CCCCCCCCCC(=O)c1cccs1`, the Potency result is “inactive” and the cell number change is -19.9%.

Take `CCC(c1nnnn1Cc1ccco1)N1CCC(C(N)=O)CC1` (stereo not drawn): the Potency was 5.8 µM (active) and the cell number change was -7.68%.

`O=C(Nc1ccc(COc2ccccc2)cc1)c1cccc([N+](=O)[O-])c1`: the Potency entry was “inactive” and the cell number change was found to be -16.9%.

Turning to `COc1ccc(NC(=O)NCCCCc2ccccc2)cc1`, the Potency result is “inactive” and the cell number change was -11.6%.

For the compound `O=C(CCCc1nc2ccccc2s1)N1CCN(c2ccccc2F)CC1`, the Potency entry was “inactive” and the cell number change was 22.1%.

Consider `CSc1nnc(C)c(=O)n1COC(=O)COc1ccc(F)cc1`, for which the Potency result was “inactive”.

Take `COc1cc2c(C(=O)N(C)c3ccc(F)cc3)cn(C)c(=O)c2cc1OC`: the Potency result is “inactive” and the cell number change amounted to -28.8%.

For the compound `Cc1c(Cl)cccc1NC(=O)CCCCCN1C(=O)CCC1=O`, the Potency entry is “inactive”.

Regarding `COc1ccc(-c2noc(-c3ccccc3C(=O)Nc3cccc(OC)c3)n2)cc1`, the Potency entry is “inactive” and the cell number change was 2.43%.

`Cc1ccc(C(=O)N[C@H](C(=O)OCc2cc(=O)n3c(n2)sc2ccccc23)C(C)C)cc1`: the Potency result was “inactive” and the cell number change is -15.4%.

Take `N#Cc1c(-c2ccccc2)cc(-c2ccc3c(c2)OCO3)[nH]c1=O`: the Potency is 8.2 µM (active) and the cell number change was found to be -26.7%.

For `O=C(NCc1ccccc1F)c1cccc(S(=O)(=O)N2CCCCCC2)c1`, the Potency entry is “inactive” and the cell number change was determined as 6.02%.

Regarding `CCCCC(C)(O)C/C=C/[C@H]1[C@H](O)CC(=O)[C@@H]1CCCCCCC(=O)OC` (stereo partly drawn), the Potency is 23.1 µM (active) and the cell number change is -1.2%.

With `Cc1ccc(-n2c(C)nnc2SCC(=O)N2CCc3ccccc3C2)cc1`, the Potency entry was “inactive” and the cell number change amounted to -10.8%.

Regarding `O=C(CSc1nc2ccc(S(=O)(=O)N3CCOCC3)cc2[nH]1)N1CCOCC1`, the Potency was 18.4 µM (active) and the cell number change was 8.23%.

Turning to `O=C(NNc1nc2c(F)cc(F)cc2s1)c1ccccc1`, the cell number change was 6.06% and the lipid storage change, negative = inhibition was 21.3% [at 9.22 µM] (inactive).

For `CC(=O)OCC(=O)[C@@]1(O)CC[C@H]2[C@@H]3CCC4=CC(=O)CC[C@]4(C)[C@H]3C(=O)C[C@@]21C`, the Potency entry was “inactive” and the cell number change was 11.1%.

`Cc1ccc(S(=O)(=O)NCC(=O)NCC(=O)N2CCC(C)CC2)cc1`: the Potency result is “inactive” and the cell number change was 27.4%.

In the case of `COc1ccc(CC(=O)Nc2nc(-c3ccc(F)c(F)c3)cs2)cc1`, the Potency result was “inactive” and the cell number change turned out to be 17.2%.

Take `CC(C)C(NC(=O)c1ccccc1)C(=O)OCn1nnc2ccccc2c1=O` (stereo not drawn): the Potency is 16.4 µM (active) and the cell number change was -15.7%.

Regarding `CC(=O)Nc1sc(NC(=O)c2ccc([N+](=O)[O-])cc2)nc1-c1cccs1`, the Potency result was “inactive” and the cell number change is 7.62%.

Turning to `COc1ccc(C(=O)N2CCC(=O)N(C(CO)Cc3ccccc3)CC2)cc1` (stereo not drawn), the Potency result is “inactive” and the cell number change is -2.26%.

For the compound `COC(=O)CN(c1cccc(C(C)=O)c1)S(C)(=O)=O`, the Potency result is “inactive” and the cell number change was -12.6%.

`COc1ccc(NC(=O)C2CC(c3c(F)cccc3Cl)=NO2)cc1OC` (stereo not drawn): the Potency result was “inactive” and the cell number change was -11.7%.

For `O=C(COC(=O)Cc1ccc(Br)cc1)NC1CCCCCC1`, the Potency entry is “inactive” and the cell number change was -16.9%.

Turning to `CC(C)NCC(O)COCCOc1ccc(Br)cc1` (stereo not drawn), the Potency entry is “inactive” and the cell number change is 23.8%.

In the case of `CCCN(C(=O)c1c(-c2ccccc2)noc1C)c1c(N)n(Cc2ccccc2)c(=O)[nH]c1=O`, the Potency was 1.84 µM (active) and the cell number change was 9.83%.

In the case of `COc1ccc(OC)c(NC=C2C(=O)OC3(CCCCC3)OC2=O)c1`, the Potency result is “inactive” and the cell number change was found to be -8.05%.

Regarding `CCc1ccc(NC(=O)C2=CC(c3ccc(OC)cc3)=NS(=O)(=O)N2C)cc1`, the Potency was 10.3 µM (active) and the cell number change amounted to -11.3%.

`Cc1cc(C)nc(NC(=O)/C=C/c2cccs2)c1`: the Potency result is “inactive” and the cell number change was -8.29%.

Regarding `COc1ccc(NC(=O)COc2cccc(-n3cnnn3)c2)cc1`, the Potency result is “inactive” and the cell number change was -3.85%.

Turning to `c1ccc2cc(OCc3nc4ccccc4[nH]3)ccc2c1`, the Potency result is “inactive” and the cell number change was -24.1%.

As to `Cc1cccc(C(=O)NCCC(=O)NCc2ccccc2F)c1`, the Potency entry is “inactive” and the cell number change was 10.5%.

`O=C(NCCN=C1NS(=O)(=O)c2ccccc21)c1ccncc1`: the Potency result was “inactive” and the cell number change stood at -9.37%.

As to `Cc1ccc(C)c(N(CC(=O)NC2CCCCC2)C(=O)c2snc(C(N)=O)c2N)c1`, the Potency entry was “inactive” and the cell number change stood at -26.2%.

Turning to `O=C(N1CCCCC1)C12CC3CC(C1)CC(C(=O)N1CCCCC1)(C3)C2`, the Potency entry is “inactive” and the cell number change was 5%.

On to `CC(C)CCNC(=O)c1cc([N+](=O)[O-])ccc1N1CCOCC1`, for which the Potency entry is “inactive” and the cell number change is -14%.

For `CCCCCCSc1ccc(-c2nc3ccc(C)cn3c2NC2CCCCC2)cc1`, the Potency is 11.6 µM (active).

With `COC(=O)[C@H](CCSC)NC(=O)Nc1cc(C)ccc1C`, the Potency result is “inactive”.

On to `CC(C)CCNC(=O)CN(Cc1ccccc1)C(=O)CCC(=O)Nc1nccs1`, for which the Potency result was “inactive” and the cell number change worked out at 2.61%.

Turning to `Cc1ccc(N/C(N)=N/c2nc3c(c(=O)[nH]2)CCCC3)c(C)c1`, the Potency result was “inactive” and the cell number change is 25.1%.

Turning to `COc1cccc(/C=C2/C(=O)NN(c3ccc(F)cc3)C2=O)c1`, the Potency result was “inactive” and the cell number change stood at 8.15%.
